Rows were chosen to be rich in hits. Some 3.6% of all compounds tested hit in one or more screens of this group.
AmpC inh detg: qHTS Inhibitors of AmpC Beta-Lactamase (assay with detergent); P00811; AmpC hydrolysis of nitrocefin, absorbance 480 nm, 0.01% Triton; Potency, µM (series often up to 114 µM), without a hit: at the highest dose activity change, negative = inhibition, most hits filed as inhibitors; actives 0.041% (n = 370,000);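 further: 0% = no-compound wells and -100% = no-enzyme wells; nearly all actives have a fitted effect of over 25% in size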
Target sequence (P00811 whole entry, looked up): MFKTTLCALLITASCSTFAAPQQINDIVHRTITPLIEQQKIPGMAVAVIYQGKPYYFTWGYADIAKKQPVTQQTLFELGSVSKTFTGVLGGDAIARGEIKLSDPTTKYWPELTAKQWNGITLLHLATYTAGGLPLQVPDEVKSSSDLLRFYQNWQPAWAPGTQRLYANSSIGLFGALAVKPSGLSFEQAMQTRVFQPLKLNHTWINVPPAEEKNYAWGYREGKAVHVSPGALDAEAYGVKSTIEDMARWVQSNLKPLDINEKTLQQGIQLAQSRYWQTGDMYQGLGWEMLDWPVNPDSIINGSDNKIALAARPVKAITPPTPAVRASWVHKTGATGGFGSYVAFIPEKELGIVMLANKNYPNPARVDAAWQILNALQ
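AmpC (5.3 nM in the dispensed reagent) in 20 mM phosphate pH 7.0 with 0.01% (detergent screen) or 0.0001% Triton X-100 was preincubated with compounds for 15 min at room temperature. Nitrocefin was then added from an 800 uM solution, and hydrolysis was followed at 480 nm.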
Giardia FBPA inh: qHTS Assay for Inhibitors of Fructose-1,6-bisphosphate Aldolase from Giardia Lamblia; AID 2451, 2010; actives 0.71% (n = 290,000); Potency, µM (titrated, usually from 59.6 µM), for inactives: top-dose activity, negative = inhibition, most hits filed as inhibitors; purified Giardia FBPA; further: nearly all actives have a fitted effect of over 55% in size
Target sequence (A8B2U2 whole entry, looked up): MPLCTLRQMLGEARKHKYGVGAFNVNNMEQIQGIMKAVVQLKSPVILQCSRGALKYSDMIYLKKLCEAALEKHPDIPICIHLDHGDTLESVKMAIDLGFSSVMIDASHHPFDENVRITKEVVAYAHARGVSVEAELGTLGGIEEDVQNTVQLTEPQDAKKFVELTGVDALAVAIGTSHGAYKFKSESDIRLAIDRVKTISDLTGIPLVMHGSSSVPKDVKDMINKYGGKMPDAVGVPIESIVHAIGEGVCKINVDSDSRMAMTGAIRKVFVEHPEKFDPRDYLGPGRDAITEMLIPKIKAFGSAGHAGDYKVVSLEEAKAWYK
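40 nM FBPA preincubated 10 min at RT with compound (up to 57.5 uM final), then substrate plus GAPDH/TPI/NAD/arsenate coupling and diaphorase/resazurin added. Fluorescence read after 20 min at RT, 525/598 nm.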
AmpC inh no detg: qHTS Inhibitors of AmpC Beta-Lactamase (assay without detergent); P00811; AmpC nitrocefin hydrolysis, absorbance 480 nm, 0.0001% Triton; Potency, µM (doses to about 57.1 µM), for the others: at the highest dose activity change, negative = inhibition, actives largely listed as inhibitors; actives 0.52% (n = 330,000);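 further: plate controls were no compound for no effect and no enzyme for full effect; nearly all actives have a fitted effect of over 20% in size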
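20 mM phosphate pH 7.0 + 0.01% (detergent screen) or 0.0001% Triton X-100; 5.3 nM AmpC reagent; cpd preinc 15 min RT; nitrocefin (800 uM stock) to start; A480 q20 s × 4 min; Activity was normalised to no-enzyme and no-compound control wells.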
Sm TGR block: qHTS Assay for the Inhibitors of Schistosoma Mansoni Peroxiredoxins. Schistosoma mansoni thioredoxin glutathione reductase (TGR), Q962Y6. purified TGR, DTNB reduction, TNB absorbance 405 nm. Potency, µM (highest dose often 114 µM), for the others: at the highest dose activity change, negative = inhibition, usual class: inhibitors. actives 3% (n = 360,000); further: nearly all actives have a fitted effect of over 60% in size
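First, TGR (20 nM dispensed) and NADPH were mixed with compound. Second, a 15 min room-temperature incubation followed. Third, further NADPH and then DTNB were added to start the reaction. Finally, TNB absorbance was monitored kinetically.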
The depositor's hits bear a star; ? = inconclusive; / = not tested or not shown; [ ] = dose if it differs, or a comment. The call rests on the fitted dose curve; in most records, active means well fitted curve in the direction sought with a large enough effect; inconclusive means small, poorly fitted or top-dose-only effect, or another doubt; inactive means no such curve, though single readings can be large; an effect the other way counts as inactive or inconclusive. Unless noted, on the % scale 0 is the no-effect control and ±100 the full control effect; potency means the concentration at half of the fitted maximal effect.

SMILES	AmpC inh detg	Giardia FBPA inh	AmpC inh no detg	Sm TGR block
O=C(Oc1ccc(=O)n(-c2ccccc2)n1)c1ccc(Cl)cc1	?	-0.5%	-6.8%	?
NC(=O)c1ccc(C(=O)Nc2ccc([As](=O)(O)O)cc2)cc1	-1.0%	1.4%	-1.6%	44.7µM*
CC(C)CCNC(=O)c1cccc(S(=O)(=O)N2CCc3ccccc32)c1	3.1%	-0.2%	-17.9%	-4.0%
O=C(O)c1ccc(NC2=C/C(=N/S(=O)(=O)c3ccccc3)c3ccccc3C2=O)cc1	3.9%	?	-37.2%	20µM*
CN(C)CCN(C(=O)c1ccc(N2C(=O)CCC2=O)cc1)c1nc2cc3c(cc2s1)OCO3	2.2%	-10.7%	3.2%	20µM*
COc1ccc(-n2nnnc2C2CCN(S(=O)(=O)c3ccc(NC(C)=O)cc3)CC2)cc1	17.5%	/	/	5.0%
CC1(OC(=O)C2CCCC2)C(=O)C=C2C=C(c3ccsc3)N(CCCCO)C=C2C1=O (configuration not stated)	2.0%	?	52.6%	-19.4%
O=S(=O)(Nc1cccc(-c2nc3cccnc3s2)c1)c1ccc2c(c1)OCCO2	?	13.2%	3.16µM*	-1.8%
Cc1cc(=O)[nH]c(SCC(=O)NN(c2ccccc2)c2ccccc2)n1	-9.4%	-0.1%	-25.5%	19.6%
CN(C)CCCN(C(=O)c1ccc2c(c1)OCCO2)c1nc2cc3c(cc2s1)OCO3	-8.4%	/	72.8%	-18.6%
CC(C)Cn1c2c(c(O)c(C(=O)Nc3ccc(F)cc3)c1=O)CCCC2	-14.2%	3.7%	-4.0%	8.6%
O=C1c2ccccc2-c2c1cccc2C(=O)N1CCN(C(=O)c2ccco2)CC1	?	-6.4%	39.7%	20µM*
CC(C)Cn1c(N)c(C(=O)COC(=O)c2ccc([N+](=O)[O-])o2)c(=O)n(C)c1=O	?	-29.1%	-27.3%[11.4 µM]	-17.4%
Cc1ccc(S(=O)(=O)N2CCC(NC(=O)c3cccnc3)CC2)cc1Cl	9.2%	/	48.7%	0.5%
COC(=O)c1scc(-c2ccc(C)cc2)c1S(=O)(=O)Nc1cc(Cl)ccc1C	3.9%	/	/	-0.2%
COc1ccc(C2(c3ccc(OC)cc3)NC(=O)N(CC(=O)NC(C)C)C2=O)cc1	-12.8%	3.9%	1.7%	6.7%
COc1ccc(C2CC(c3cccs3)=NN2C(=O)c2ccccc2)cc1OC (configuration not stated)	-5.3%	-0.3%	101.2%	11.3%
N#CC(=C=[N-])c1nc2ccccc2nc1-[n+]1cccc(NC(=O)c2ccc(F)cc2)c1	9.9%	-13.9%	-4.8%	-28.9%
Cc1ccc(C)c(N2CCN(C(c3ccc(F)cc3)c3nnc(-c4ccccc4)o3)CC2)c1 (configuration not stated)	-4.3%	/	/	0.1%
O=c1c2c3nc4ccccc4nc3n(Cc3ccccc3)c2ncn1Cc1ccco1	-3.4%	?	-1.3%	8.91µM*
COc1ccc(N2C(=O)CC(Sc3nc4ccccc4s3)C2=O)cc1 (configuration not stated)	1.4%	-7.3%	-19.3%	22.4µM*
N#CC(=C=[N-])c1nc2ccccc2nc1-[n+]1cccc(NC(=O)c2ccccc2)c1	7.3%	-29.6%	-3.5%	39.8µM*
CN(C)C(=O)N1CCN(C(=O)c2ccco2)CC1	-13.0%	0.0%	28.2µM*	-4.8%
CCc1cccc(-n2c(=O)c3cccnc3n2CC(=O)NCc2ccc(C)cc2)c1	2.9%	/	/	-12.2%
Nc1c(C(=O)NCc2ccco2)c2nc3ccccc3nc2n1Cc1ccc(F)cc1	-11.3%	?	-0.3%	11.2µM*
SMILES	AmpC inh detg	Giardia FBPA inh	AmpC inh no detg	Sm TGR block
O=C(CN(CCc1ccccc1)C(=O)Cn1nnc(-c2cccs2)n1)NCc1ccco1	?	1.1%	-8.4%	50.1µM*
Cc1cc(-c2ccccc2)n(-c2ccccc2)n1	-7.9%	-1.9%	-10.4%	?
OCc1cn(Cc2ccc(O)c3ncccc23)cn1	0.7%	/	-2.7%	?
Cc1nc([N+](=O)[O-])c(Br)n1CC(=O)c1ccc(Br)cc1	?	0.0%	-6.2%	11.2µM*
CCN(C(=O)CSc1nc(-c2ccccc2)no1)c1cccc(C)c1	6.8%	/	/	-23.6%
COc1ccc(CNC(=O)COC(=O)/C=C/c2ccco2)cc1	-7.8%	-0.5%	-10.7%[11.4 µM]	35.5µM*
Nc1c(C(=O)NCc2ccco2)c2nc3ccccc3nc2n1CCN1CCOCC1	3.8%	-24.4%	110.5%	25.1µM*
CCCN(CCC)Cc1c(C(=O)N/N=C/C(C)=C\c2ccco2)nnn1-c1nonc1N	-0.5%	?	-45.5%	?
CCOc1ccc2nc(SC3CC(=O)N(c4ccc(OC)cc4)C3=O)sc2c1 (configuration not stated)	3.3%	-0.9%	-28.6%	-30.5%
CCOc1cccc2c1OC(c1cc(OC)c(OC)c(OC)c1)N1N=C(c3ccc(C)o3)CC21 (configuration not stated)	-2.9%	-16.7%	-21.6%	44.7µM*
CCOc1ccc(C(=O)C(CN2CCOCC2)c2ccccc2)cc1 (configuration not stated)	?	-12.1%	48.7%	-5.5%
COc1ccccc1N=Cc1c(C)[nH]n(-c2ccc(C)cc2C)c1=O	-1.9%	-15.2%	174.8%	39.8µM*
COCCNC(=O)CCCN1C(=O)CCn2nc(-c3cccn3C)cc21	11.5%	/	/	?
O=C(O)CCC(=O)Nc1cccc(-c2nnc(-c3ccccc3)o2)c1	3.1%	9.9%	-14.4%	25.1µM*
COc1ccc(-n2c(Cc3cccn3C)nnc2SCC(=O)Nc2ccc(Cl)cc2)cc1	5.5%	-1.4%	1µM*	50.1µM*
CCCC(=O)Nc1nnc(S(=O)(=O)N(C)Cc2ccco2)s1	-6.9%	-17.6%	-18.3%	4.47µM*
CCc1cc(C(=O)NCC(c2ccc(OC)cc2)N2CCOCC2)sc1C (configuration not stated)	-14.6%	/	40.4%	-4.7%
COc1ccc(CNC(=O)C2CCN(S(=O)(=O)c3c(C)noc3/C=C/c3cccs3)CC2)cc1	0.6%	/	/	7.6%

Screens: PubChem, National Center for Advancing Translational Sciences (NCATS)
